# Screens: PubChem, National Center for Advancing Translational Sciences (NCATS)
# HT1080 IDH1KD tx = qHTS for induction of synthetic lethality in tumor cells producing 2HG: qHTS for the HT-1080-IDH1KD cell line. HT-1080 IDH1 knockdown viability, ATP luminescence, 48 h. Potency, µM (top dose mostly 46.1 µM), without a hit: at the highest dose activity, negative = toxicity, hits mostly cytotoxic. actives 2% (n = 360,000). AID 686971, 2013;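 further: 0% = DMSO wells and -100% = cell-free medium wells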
#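 Luminescent ATP read-out (CellTiter-Glo, 10 min at room temperature) after 48 h compound exposure at 37 °C gave viability of IDH1-knockdown HT-1080 cells. Activity was normalised to DMSO and cell-free wells, then fitted as concentration-response curves.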
# KB-V1 cytotox = qHTS assay for MDR1-selective chemotherapeutics: Primary screen using the drug-selected MDR subline cells KB-V1; KB-V1 MDR cells viability, CellTiter-Glo, 72 h; Potency, µM (series often up to 46.1 µM), usual class: cytotoxic; actives 3.4% (n = 400,000); further: nearly all actives have a fitted effect of over 60% in size
#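 Cells of the MDR subline KB-V1 are plated, dosed with compound at multiple concentrations, and incubated 72 h at 37 degrees C; CellTiter-Glo is then added and luminescence read after 10 min.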
# DT40 TDP1 CPT = qHTS for Inhibitors of human tyrosyl-DNA phosphodiesterase 1 (TDP1): qHTS in cells in presence of CPT | chicken DT40 Tdp1-/-;hTDP1 cells + 20 nM CPT, ATP luminescence, 48 h | Potency, µM (highest dose often 46.2 µM), inactives show top-dose activity change, negative = growth inhibition, hits mostly inhibitors | actives 12% (n = 420,000); further: nearly all actives have a fitted effect of over 55% in size
#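 Cell growth measured by CellTiter-Glo luminescence after a minimum 48 h, 37 C compound exposure with 20 nM CPT in Tdp1-knockout DT40 cells stably expressing hTDP1, seeded 400/well; qHTS titration format.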
# DT40 TDP1 no CPT = qHTS for Inhibitors of human tyrosyl-DNA phosphodiesterase 1 (TDP1): qHTS in cells in absence of CPT; Potency, µM (series often up to 46.2 µM), inactives show top-dose activity change, negative = growth inhibition, hits mostly inhibitors; actives 15% (n = 420,000); DT40 Tdp1-/- hTDP1 cells, no CPT, ATP luminescence, 48 h; further: nearly all actives have a fitted effect of over 55% in size
#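 Chicken DT40 Tdp1-/- cells complemented with human TDP1, screened without camptothecin (DMSO vehicle only), 400 cells/well. Compounds pin-transferred, cells incubated at 37 °C for at least 48 hr. Growth read as ATP-dependent luminescence (CellTiter-Glo, 30 min at RT).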
# KB-3-1 tox = qHTS assay for MDR1-selective chemotherapeutics: Primary screen using the parental adenocarcinoma cell KB-3-1 | KB-3-1 viability, CellTiter-Glo ATP luminescence, 72 h | Potency, µM (doses to about 46.1 µM), actives largely listed as cytotoxic | actives 1.4% (n = 400,000) | AID 1347075, 2019; further: nearly all actives have a fitted effect of over 60% in size
#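 72 h, 37 °C compound treatment of KB-3-1 parental cells; CellTiter-Glo added, 10 min, luminescence read. Data corrected against DMSO-only plates and normalized before curve fitting.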
# HT1080-NT tox = qHTS for induction of synthetic lethality in tumor cells producing 2HG: qHTS for the HT-1080-NT fibrosarcoma cell line. HT-1080-NT fibrosarcoma viability, CellTiter-Glo ATP luminescence, 48 h. Potency, µM (titrated, usually from 46.1 µM), inactives show at the top dose activity, negative = less viability, most hits filed as cytotoxic. actives 1.6% (n = 360,000). AID 686970, 2013;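 further: NT is the 2HG producing partner of a matched IDH1 knockdown line; 0% = DMSO-treated cells and -100% = media-only wells without cells; nearly all actives have a fitted effect of over 55% in size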
#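 A 48-hour cytotoxicity screen used HT-1080-NT cells plated 2 hours before compound delivery. ATP-based CellTiter-Glo luminescence measured viability, normalized to DMSO and no-cell controls.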
# * = called active by the depositor; i = inactive; ? = inconclusive; / = not tested or not shown; ! = not confirmed by another sample. Hits are enriched below; roughly 19% of the tested compounds scored in any of these assays. The call rests on the fitted dose curve; in most records, active means well fitted curve in the direction sought with a large enough effect; inconclusive means small, poorly fitted or top-dose-only effect, or another doubt; inactive means no such curve, though single readings can be large; an effect the other way counts as inactive or inconclusive. Unless noted, on the % scale 0 is the no-effect control and ±100 the full control effect; potency means the concentration at half of the fitted maximal effect.
SMILES,HT1080 IDH1KD tx,KB-V1 cytotox,DT40 TDP1 CPT,DT40 TDP1 no CPT,KB-3-1 tox,HT1080-NT tox
COc1ccc(CCc2nnc(CCC(=O)N(C)Cc3ccnc4ccccc34)o2)cc1,20.6µM*,i,?,4.61µM*,i,?
COc1ccc(CN2C(=O)C(CC(=O)NCC3CCCCC3)CC(C(=O)N(C)C)=C2C)cc1 (stereo not given),-9.2%,?,?,?,i,3.4%
CC(C)Oc1ccccc1-c1nc(SCC(=O)O)n[nH]1,1.0%,i,-5.0%,-1.0%,i,-2.5%
COc1cccc(OCc2cc(=O)n3cc(C)sc3n2)c1,/,i,-24.8%,?,i,/
COC(=O)c1ccc(C2NC(c3ccc4c(c3)OCO4)=CC(c3ccccc3O)N2)cc1 (stereo not given),/,i,7.08µM*,6.31µM*,i,/
O=C(Cc1ccccc1)N/N=C/c1ccccc1OCc1ccc(Cl)cc1,-19.7%,i,?,?,i,-4.8%
O=C(CN1CCN(S(=O)(=O)c2ccccc2)CC1)Nc1ccccc1C(=O)NC1CC1,13.5%,6.51µM*,-14.0%,?,i,6.3%
Cc1cc(Cl)ccc1OCC(=O)N(Cc1ccc(N(C)C)cc1)CC1CCCO1 (stereo not given),/,/,?,25.9µM*,/,/
COc1ccc(Nc2oc(/C=C/c3cccc(OC)c3)nc2C#N)cc1,/,i,18.4µM*,?,i,/
COC(=O)/C=C/c1oc2ccccc2c1C,2.2%,i,-14.9%,-18.9%,i,3.2%
O=C(Nc1ccc2c(c1)CN(C(=O)Nc1ccc(F)cc1)CC2)c1ccccn1,?,?,5.8µM*,4.11µM*,?,-17.9%
CCOC(=O)C1(CC2CC2)CCN(Cc2cn[nH]c2-c2cccc(F)c2)CC1,-4.2%,i,?,18.4µM*,i,-4.5%
O=S1(=O)N=C(Oc2ccccc2C(F)(F)F)c2ccccc21,/,?,/,/,i,/
Cc1ccc(/C=C/c2nc3ccccc3c(=O)n2CCc2ccccc2)cc1,-12.0%,2.59µM*,?,16.4µM*,i,-18.7%
CC(=O)c1ccc(NC(=O)c2nc(-c3ccccc3)n(-c3ccccc3)n2)cc1,/,?,?,20.6µM*,i,/
Cc1ccc(CNC(=O)c2c(-c3ccccc3)sc3ccccc23)o1,1.9%,i,?,16.4µM*,i,3.0%
CCc1nnc(NC(=O)CCS(=O)(=O)Cc2ccccc2)s1,-0.8%,i,14.6µM*,?,i,-2.6%
COc1ccccc1-c1cc(C(=O)N2CCOCC2)no1,3.3%,i,10.8%,18.1%,i,-2.9%
CCOc1ccccc1N1CCN(C(=O)c2ccc(S(=O)(=O)Nc3ccccc3)cc2)CC1,-15.0%,i,18.4µM*,?,?,-16.8%
CCc1nc(OCc2ccco2)c2sc3nc4c(cc3c2n1)COC(C)(C)C4,-3.5%,?,25.9µM*,16.4µM*,?,-21.4%
O=c1[nH]c(SCc2cccc(Cl)c2)nc2[nH]ncc12,?,i,?,-26.6%,i,-3.7%
COc1cc(OC)c(NC(=O)Cn2c(=O)c(C(F)(F)F)nc3ccccc32)cc1Cl,/,i,7.0%,-2.4%,i,/
Cc1ccc(C(NC(=O)N2CCOCC2)C(Cl)Cl)cc1F (stereo not given),4.2%,i,?,5.9%,i,7.2%
COc1cc(C(=O)Nc2cc(OC)c(OC)c(OC)c2)ccc1OCc1c(C)noc1C,5.4%,?,?,?,i,-4.0%
CCN1C(=NCc2ccccc2)N[C@@H](c2ccccc2)[C@H](C(=O)OC)[C@H]1C,0.0%,i,?,-26.7%,i,25.0%
SMILES,HT1080 IDH1KD tx,KB-V1 cytotox,DT40 TDP1 CPT,DT40 TDP1 no CPT,KB-3-1 tox,HT1080-NT tox
O=C(Nc1ccc(Cn2cccn2)cc1)c1ccc(COc2cccc(Br)c2)cc1,?,9.2µM*,-23.9%,?,0.731µM*,-15.4%
CS(=O)(=O)Nc1cccc(-c2nc(NCCN3CCOCC3)c3ccccc3n2)c1,/,/,-2.8%,?,/,/
CCn1c(/C=C2\C(=O)Nc3ccccc32)nc2ccccc2c1=O,-14.7%,i,?,16.4µM*,i,-7.4%
O=C(Oc1c(CN2CCOCC2)cc(Cl)c2cccnc12)c1ccccc1F,?,?,3.66µM*,4.61µM*,18.4µM*,?
Cc1cccc(NC(=O)c2cccc(OC(=S)N3CCOCC3)c2)c1,-15.5%,?,?,14.6µM*,i,-6.7%
Cc1cc(C(=O)NC2CCCN(Cc3ccc(Cl)cc3)C2)n(C)n1 (stereo not given),-10.0%,i,?,?,i,-7.0%
COc1cccc(C(=O)N2CCN(Cc3nc(-c4ccoc4)oc3C)CC2)c1,7.6%,i,-12.4%,-3.3%,i,0.0%
Cc1ccc(-c2cc(C(=O)N3CCN(c4ncccn4)CC3)c3cc(Br)ccc3n2)o1,-9.1%,?,4.11µM*,8.2µM*,i,-3.9%
CC(C)N(C(=O)[C@H]1C[C@H](CC(=O)NCc2cccc(C(F)(F)F)c2)C(=O)N2CCc3c([nH]c4cc(-c5ccco5)ccc34)[C@]12C)C(C)C,?,?,?,?,?,-26.6%
O=C(CCCCCn1c(=S)[nH]c2ccc(N3CCOCC3)cc2c1=O)NCCc1ccccc1,3.6%,i,2.8%,-23.9%,i,-3.1%
O=C(Cn1ccc2cc(S(=O)(=O)N3CCCC3)ccc21)NCCc1ccccc1,-6.2%,i,?,23.1µM*,i,-15.8%
